Data reported in the supplement of paper PMC12636033.
± gives the standard deviation of the averaged measurements. In all, about 33,000 sequences were measured (“E-score (rank enrichment, -0.5 to 0.5)”: median about -0.0043, highest 2% from about 0.24 on). This excerpt belongs to a sample that is enriched for the highest values.

test system: 2Sp-muMax20 (muMax20 with two 2,6-bis(methyl)pyridine Cys staples); assay: PBM 8-mer E-score (E-score (rank enrichment, -0.5 to 0.5)); higher = stronger preferential binding
Procedure: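 Protein binding microarray (universal PBM chip covering all 10-mers in fixed probe flanks) with chemically synthesized human Max(13-93) bHLH-LZ analogs (not full-length Max) bearing noncanonical residues (hArg, Tha, Aib, Nle at 65) and aromatic Cys staples. Read-out per 8-mer (and its reverse complement): E-score (rank-based enrichment, -0.5 to 0.5) and Z-score of median probe intensity.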

Row | Sequence | PBM 8-mer E-score
1 | AACACACT | 0.249 ± 0.0053
2 | ACGCCCTA | -0.000715 ± 0.088
3 | AACATGAG | 0.0341 ± 0.0065
4 | ATCTCTGA | -0.0124 ± 0.14
5 | GCCCCTCA | 0.0361 ± 0.077
6 | ACCACATG | 0.318 ± 0.0037
7 | ACCAGGTA | -0.11 ± 0.012
8 | AACCCACG | 0.17 ± 0.037
9 | AACGTGCA | 0.149 ± 0.025
10 | GCGCCTCC | 0.111 ± 0.079
11 | CGCCAGCA | -0.199 ± 0.1
12 | GCCGCCCA | -0.111 ± 0.053
13 | CGACGAGA | -0.147 ± 0.078
14 | CAATAATG | 0.0692 ± 0.049
15 | GTATCATA | 0.255 ± 0.024
16 | CTGTTAAC | 0.0735 ± 0.0019
17 | TACGCGTA | 0.0583 ± 0.054
18 | GCCCGGGC | -0.296 ± 0.055
19 | CACACATA | 0.061 ± 0.0022
20 | AGCATTAT | 0.266 ± 0.05
21 | AATGATAT | 0.241 ± 0.01
22 | AAAACATT | 0.0666 ± 0.088

Row | Sequence | PBM 8-mer E-score
23 | GATAAAAA | 0.17 ± 0.036
24 | GCTTCAGA | -0.0923 ± 0.073
25 | AGGAGGCG | 0.0177 ± 0.059
26 | GAACGGTA | -0.0592 ± 0.0044
27 | ATCACGTG | 0.397 ± 0.047
28 | GATACCTA | 0.155 ± 0.013
29 | ATTGCGCA | 0.124 ± 0.033
30 | CTATGACA | 0.106 ± 0.0052
31 | TATGGGGA | 0.283 ± 0.028
32 | GGGATAAA | 0.0538 ± 0.03
33 | CATGGCCA | 0.0303 ± 0.016
34 | CACGTGGC | 0.357 ± 0.064
35 | GGTAATTA | 0.147 ± 0.011
36 | AATCTGAT | 0.057 ± 0.016
37 | ATTCAGAC | -0.0466 ± 0.061
38 | AAAAGCGA | 0.147 ± 0.046
39 | ACATCACT | 0.176 ± 0.046
40 | GCTGACCA | -0.0567 ± 0.026
41 | AACATAAA | 0.164 ± 0.097
42 | CCTAGTTA | 0.0579 ± 0.045
43 | CAAGATAA | 0.276 ± 0.014
44 | AAGGGGGG | -0.275 ± 0.053

Row | Sequence | PBM 8-mer E-score
45 | AATAATAG | 0.137 ± 0.084
46 | ATGCGTCG | -0.0304 ± 0.0076
47 | GCCAGAAA | 0.0632 ± 0.035
48 | GACTTTGA | 0.147 ± 0.062
49 | CAATATGC | 0.128 ± 0.021
50 | GATTAATC | -0.0645 ± 0.077
51 | AAATACGT | 0.112 ± 0.06
52 | CCCGCCAG | -0.131 ± 0.01
53 | CACGTGTC | 0.377 ± 0.036
54 | GTGGGCCA | -0.0973 ± 0.051
55 | AAATTGAA | 0.24 ± 0.083
56 | ATTATAAG | 0.28 ± 0.0046
57 | CATTTAAA | 0.239 ± 0.026
58 | AAAATTAA | 0.126 ± 0.057
59 | CCCCAAGA | 0.144 ± 0.023
60 | CCCTTTTC | -0.0442 ± 0.061
61 | CACATGTA | 0.312 ± 0.02
62 | ACTATGAC | 0.0953 ± 0.0015
63 | AGCTGGGA | -0.08 ± 0.019
64 | CGTCCGCA | -0.0773 ± 0.074
65 | TCACACAA | 0.238 ± 0.017
66 | GTTCTACA | 0.0307 ± 0.072

Row | Sequence | PBM 8-mer E-score
67 | CCCCCCTA | -0.112 ± 0.073
68 | AAGGCGTG | -0.0484 ± 0.012
69 | CACGCGTA | 0.175 ± 0.043
70 | GTCCAAAA | -0.0163 ± 0.058
71 | ATTTAAAG | 0.0431 ± 0.059
72 | ACATGTGC | 0.283 ± 0.052
73 | ATACTACA | 0.258 ± 0.033
74 | AGCGCGTC | -0.117 ± 0.097
75 | ACCCCATG | 0.297 ± 0.047
76 | CATACTAA | 0.1447 ± 0.00064
77 | CTACGACA | -0.0631 ± 0.043
78 | CTACAAGC | -0.0442 ± 0.059
79 | CTAAGGTC | -0.029 ± 0.12
80 | CTTATAAG | 0.0331 ± 0.11
81 | GTGTTAAC | -0.0129 ± 0.032
82 | AGGTTCTA | -0.106 ± 0.0063
83 | ATTAATCC | 0.0916 ± 0.0058
84 | ACATACGC | 0.0353 ± 0.028
85 | CCATGTTA | 0.155 ± 0.054
86 | ATATTTCC | 0.0705 ± 0.11
